In PubChem BioAssay (NCATS):
Inconclusive results are not listed. Entries that show only a call come without a potency. Calls of active or inactive are those of the source. Calls follow the shape of the dose curve; as a rule, active = well fitted inhibition curve with a large enough effect; inconclusive = small, poorly fitted or top-dose-only effect; inactive = flat fitted curve, though single readings scatter.

target: Phospholipid hydroperoxide glutathione peroxidase GPX4 (Homo sapiens) (UniProt P36969); assay: Primary qHTS Assay for Inhibitors of Recombinant Selenoprotein Glutathione Peroxidase 4 (GPX4) (AID 1845192); settings: recombinant GPX4, GR-coupled NADPH fluorescence, 15 min; series mostly up to 50 µM; also: nearly all actives have a fitted effect of over 65% in size; also: potency is read from the fitted curve at half-maximal effect
Sequence (P36969 whole entry, looked up): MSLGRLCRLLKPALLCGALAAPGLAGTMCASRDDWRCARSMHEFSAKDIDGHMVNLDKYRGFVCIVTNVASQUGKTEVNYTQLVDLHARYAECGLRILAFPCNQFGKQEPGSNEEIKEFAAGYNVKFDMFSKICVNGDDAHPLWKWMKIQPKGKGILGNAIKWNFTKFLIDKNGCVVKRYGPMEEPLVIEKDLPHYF
Method in brief: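 NADPH consumption followed by fluorescence at 340/450 nm, t=0 and after 15 min at room temperature. Reaction started with cumene hydroperoxide (0.5 mM final) after 30 min compound–GPX4 preincubation; final 200 nM GPX4, 100 nM GR, 1 mM GSH, 0.5 mM NADPH.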

Q: For CCN1CCCC(OC(=O)C(c2ccccc2)c2ccccc2)C1 (stereo not drawn), which Potency is on record?
A: inactive

Q: Which Potency does the source give for CCc1nn(CCCN2CCN(c3cccc(Cl)c3)CC2)c(=O)n1CCOc1ccccc1 here?
A: inactive

Q: C=C[C@H]1CN2CC[C@H]1C[C@H]2[C@H](O)c1ccnc2ccc(OC)cc12 was tested. Which Potency did it give?
A: inactive

Q: O=C(Nc1ccccc1)OCC(CN1CCCCC1)OC(=O)Nc1ccccc1 (stereo not drawn) was tested. Which Potency did it give?
A: inactive

Q: How did the Potency turn out when CCCCCCCCCCC[C@@H](C[C@@H]1OC(=O)[C@H]1CCCCCC)OC(=O)[C@H](CC(C)C)NC=O was run?
A: inactive

Q: Which Potency does the source give for O=C1c2cccc3c2[C@H](CCC3)CN1[C@@H]1CN2CCC1CC2 here?
A: inactive

Q: Which Potency does the source give for C[N+]1(C)CCC(=C(c2ccccc2)c2ccccc2)CC1 here?
A: inactive

Q: Which outcome does the source give for CCN[C@@H]1C[C@H](N)[C@@H](OC2OC(CN)=CCC2N)[C@H](O)[C@H]1O[C@H]1OC[C@](C)(O)[C@H](NC)[C@H]1O (stereo partly drawn) here?
A: inactive [at 0.409 µM]

Q: For CCC(Cc1c(I)cc(I)c(N)c1I)C(=O)O (stereo not drawn), which Potency is on record?
A: inactive

Q: Which Potency does the source give for NC1CCN(c2nc3c(cc2F)c(=O)c(C(=O)O)cn3-c2ccc(F)cc2F)C1 (stereo not drawn) here?
A: inactive

Q: O=C1[C@H](CC[C@H](O)c2ccc(F)cc2)[C@@H](c2ccc(O)cc2)N1c1ccc(F)cc1 was tested. Which Potency did it give?
A: inactive

Q: With C[C@H]1O[C@@H](O[C@H]2CC[C@@]3(C)[C@H](CC[C@@H]4[C@@H]3C[C@@H](O)[C@]3(C)[C@@H](C5=CC(=O)OC5)CC[C@]43O)C2)C[C@H](O)[C@@H]1O[C@H]1C[C@H](O)[C@H](O[C@H]2C[C@H](O)[C@H](O[C@@H]3O[C@H](CO)[C@@H](O)[C@H](O)[C@H]3O)[C@@H](C)O2)[C@@H](C)O1 as the compound, how does the Potency read?
A: inactive

Q: Which Potency does the source give for CCCCC(CC)CN1CN(CC(CC)CCCC)CC(C)(N)C1 (stereo not drawn) here?
A: inactive

Q: With CC[C@]12CCCN3CCc4c(n(c5ccccc45)C(=O)C1)[C@@H]32 as the compound, how does the Potency read?
A: inactive

Q: With CO[C@H]1C=CO[C@@]2(C)Oc3c(C)c(O)c4c(O)c(c(/C=N/N5CCN(C)CC5)c(O)c4c3C2=O)NC(=O)/C(C)=C\C=C[C@H](C)[C@H](O)[C@@H](C)[C@@H](O)[C@@H](C)[C@H](OC(C)=O)[C@@H]1C as the compound, how does the Potency read?
A: 17.8 µM (active)

Q: With CCO[C@@H]1O[C@H](C(COCc2ccccc2)OCc2ccccc2)[C@H](OCc2ccccc2)[C@H]1O (stereo partly drawn) as the compound, how does the Potency read?
A: inactive

Q: How did the Potency turn out when N[C@H](C(=O)O)[C@@H](O)c1ccc(O)c(O)c1 was run?
A: inactive

Q: Which Potency does the source give for O=C(CCCN1CC=C(n2c(=O)[nH]c3ccccc32)CC1)c1ccc(F)cc1 here?
A: inactive

Q: CC(=C(CCOC(=O)C(C)C)SSC(CCOC(=O)C(C)C)=C(C)N(C=O)Cc1cnc(C)nc1N)N(C=O)Cc1cnc(C)nc1N was tested. Which Potency did it give?
A: inactive

Q: Which Potency does the source give for CC(=O)OCC1=C(C(=O)O)N2C(=O)[C@@H](NC(=O)CSc3ccncc3)[C@H]2SC1 here?
A: inactive

Q: C#C[C@]1(O)CC[C@H]2[C@@H]3[C@H](C)CC4=C(CCC(=O)C4)[C@H]3CC[C@@]21C was tested. Which Potency did it give?
A: inactive

Q: For C[N+]12CCC(CC1)C(OC(=O)C(O)(c1ccccc1)c1ccccc1)C2 (stereo not drawn), which Potency is on record?
A: inactive

Q: Which Potency does the source give for CN(C)CCOC(=O)C(c1ccccc1)C1(O)CCCC1 (stereo not drawn) here?
A: inactive

Q: Which Potency does the source give for CC(C)(C)NCC(O)COc1cccc2c1C[C@H](O)[C@H](O)C2 (stereo partly drawn) here?
A: inactive

Q: For C=C1c2cccc(O)c2C(O)=C2C(=O)[C@]3(O)C(O)=C(C(N)=O)C(=O)[C@@H](N(C)C)[C@@H]3[C@@H](O)[C@H]12, which Potency is on record?
A: 11.2 µM (active)

Q: For CN=C(N)NCCC[C@H](N)C(=O)O, which Potency is on record?
A: inactive

Q: With CCC1NC(=O)c2cc(S(N)(=O)=O)c(Cl)cc2N1 (stereo not drawn) as the compound, how does the Potency read?
A: inactive

Q: Which Potency does the source give for CC(C)[C@@H]1CC[C@@H](C)CC1=O here?
A: inactive

Q: How did the Potency turn out when OC[C@H]1O[C@@H](Oc2ccc(O)cc2)[C@H](O)[C@@H](O)[C@@H]1O was run?
A: inactive

Q: For CC(=O)O[C@]1(C(C)=O)CC[C@H]2[C@@H]3C=C(C)C4=CC(=O)CC[C@]4(C)[C@H]3CC[C@@]21C, which Potency is on record?
A: inactive

Q: C=C[C@H]1CN2CC[C@H]1C[C@@H]2[C@@H](O)c1ccnc2ccc(OC)cc12 was tested. Which Potency did it give?
A: inactive

Q: CC(C(=O)O)c1cccc(Oc2ccccc2)c1 (stereo not drawn) was tested. Which Potency did it give?
A: inactive

Q: With CCCCN1C[C@H](O)[C@@H](O)[C@H](O)[C@H]1CO as the compound, how does the Potency read?
A: inactive

Q: With CCOC(=O)[C@H](CCc1ccccc1)N[C@@H](C)C(=O)N1[C@H](C(=O)O)C[C@@H]2CCC[C@@H]21 as the compound, how does the Potency read?
A: inactive

Q: Which Potency does the source give for CC(O)Cn1cnc2c1c(=O)n(C)c(=O)n2C (stereo not drawn) here?
A: inactive

Q: How did the Potency turn out when N#C/C(=C1\SCC(c2ccccc2Cl)S1)n1ccnc1 (stereo not drawn) was run?
A: inactive

Q: Which Potency does the source give for CCN(CC)CCOC(=O)C(Cc1cccc2ccccc12)CC1CCCO1 (stereo not drawn) here?
A: inactive

Q: For CC(CNC1CCCCC1)OC(=O)c1ccccc1 (stereo not drawn), which Potency is on record?
A: inactive

Q: How did the Potency turn out when C[C@@]12C(=O)OC(=O)[C@]1(C)C1CCC2O1 was run?
A: inactive

target: Luciferin 4-monooxygenase (Photinus pyralis) (UniProt P08659); assay: Primary firefly luciferase (FLuc) qHTS assay for identification of artifact compounds. (AID 1845220); settings: purified firefly luciferase, luminescence, 5 min; series mostly up to 54.1 µM; also: nearly all actives have a fitted effect of over 60% in size
Method in brief: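 Compounds sat 15 min at room temperature with 10 uM luciferin and 10 uM ATP (pH 7.6 Tris acetate). Firefly luciferase (10 nM final) was then added, and luminescence was read 5 min later. Data normalized to no-enzyme and DMSO controls were Hill-fitted.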

Q: Which outcome does the source give for C=C[C@H]1CN2CC[C@H]1C[C@H]2[C@H](O)c1ccnc2ccc(OC)cc12 here?
A: inactive

Q: O=C1[C@H](CC[C@H](O)c2ccc(F)cc2)[C@@H](c2ccc(O)cc2)N1c1ccc(F)cc1 was tested. Which outcome did it give?
A: inactive

Q: CC[C@]12CCCN3CCc4c(n(c5ccccc45)C(=O)C1)[C@@H]32 was tested. Which outcome did it give?
A: inactive

Q: O=C(CCCN1CC=C(n2c(=O)[nH]c3ccccc32)CC1)c1ccc(F)cc1 was tested. Which outcome did it give?
A: inactive
